Molecules are shown by their SMILES. Counter-ions that a name gives are not always drawn. ± gives the standard deviation of the averaged measurements.

For one test, the system named is E. coli TESEC Mtb DapB. In words: growth (OD600 after 10 h); higher = more growth (less inhibition). The settings on record: arabinose induction (level): High; compound 0.1 mM; raw OD600 reference: median of DMSO wells […], cell-free background 0.041. As to the method: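 TESEC E. coli strains in which the native enzyme is deleted and replaced by arabinose-inducible Mtb Asd, DapB, CysH or TrpD, each grown in its selective medium. Strains were screened against the Prestwick library at 0.1 mM and 1% DMSO in 384-well format at low and high arabinose induction. Growth is read as OD600 after 10 h in triplicate.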
As to `COc1ccc(CN(CCN(C)C)c2ccccn2)cc1` [Pyrilamine maleate], the growth is 0.188 ± 0.017. Turning to `C#C[C@]1(O)CC[C@H]2[C@@H]3CCC4=Cc5oncc5C[C@]4(C)[C@H]3CC[C@@]21C` [Danazol], the growth amounted to 0.169 ± 0.0079. In the case of `CCN(CC)C(C)CN1c2ccccc2Sc2ccccc21` (stereo not given) [Ethopropazine hydrochloride], the growth was 0.2149 ± 0.0019.

For `CCCNC(C)C(=O)Nc1c(C)csc1C(=O)OC` (stereo not given) [Articaine hydrochloride], the growth is 0.205 ± 0.016. With `Cc1ccc(Cl)c(Nc2ccccc2C(=O)O)c1Cl` [Meclofenamic acid sodium salt monohydrate], the growth amounted to 0.118 ± 0.021. For the compound `CC(=O)Nc1ccc(OCC(O)CNC(C)C)cc1` (stereo not given) [Practolol], the growth turned out to be 0.177 ± 0.0065. In turn, `CN(C)CCOC(=O)COc1ccc(Cl)cc1` [Meclofenoxate hydrochloride] displayed a growth of 0.199 ± 0.014. The same measure, in the same setting: the same measure for `NCCNCCNCCNCCN` [Tetraethylenepentamine pentahydrochloride]: 0.196 ± 0.003; for `C#C[C@]1(O)CC[C@H]2[C@@H]3CCC4=CC(=O)CC[C@@H]4[C@H]3CC[C@@]21C` [Norethindrone]: 0.183 ± 0.0096; for `Nc1c(Br)cc(Br)cc1CN[C@H]1CC[C@H](O)CC1` [Ambroxol hydrochloride]: 0.204 ± 0.015. As for `Clc1ccc(C(c2ccccc2Cl)C(Cl)Cl)cc1` (stereo not given) [Mitotane], the growth amounted to 0.208 ± 0.0072. `Cc1nc2ccccn2c(=O)c1CCN1CCC(C(=O)c2ccc(F)cc2)CC1` [Pirenperone] registered a growth of 0.223 ± 0.0088. The same measure, in the same setting: then `O=c1cc(-c2ccc(O)c(O)c2)oc2cc(O)cc(O)c12` [Luteolin], with 0.0614 ± 0.0012; and `CC[N+](C)(C)c1cccc(O)c1` [Edrophonium chloride], with 0.203 ± 0.017. In turn, `CCn1cc(C(=O)O)c(=O)c2cc(F)c(N3CCNC(C)C3)c(F)c21` (stereo not given) [Lomefloxacin hydrochloride] gave a growth of 0.0491 ± 0.0012.

The test is the same for the next values; noted with them: arabinose induction (level): Low; compound 0.1 mM; raw OD600 reference: median of DMSO wells 0.227, cell-free background 0.041.
Turning to `CCCNC(C)(C)COC(=O)c1ccccc1` [Meprylcaine hydrochloride], the growth is 0.221 ± 0.0093. Same read-out and setting: then `CN1CCC(=C2c3ccccc3CCc3cccnc32)CC1` [Azatadine maleate], with 0.186 ± 0.018; and `CNC(=C[N+](=O)[O-])NCCSCc1csc(CN(C)C)n1` [Nizatidine], with 0.228 ± 0.025; and `Fc1ccc(C(c2ccc(F)cc2)N2CCN(C/C=C/c3ccccc3)CC2)cc1` [Flunarizine dihydrochloride], with 0.163 ± 0.065. On the same count and under the same terms, the same measure for `CC(C(=O)O)c1cccc(C(=O)c2ccccc2)c1` (stereo not given) [Ketoprofen]: 0.248 ± 0.058; for `C1N2CN3CN1CN(C2)C3` [Methenamine]: 0.218 ± 0.035. In turn, `Cc1c(N(C)CS(=O)(=O)O)c(=O)n(-c2ccccc2)n1C` [Dipyrone] showed a growth of 0.23 ± 0.012. Turning to `Cc1onc(-c2ccccc2)c1-c1ccc(S(N)(=O)=O)cc1` [Valdecoxib], the growth was found to be 0.229 ± 0.022.

In turn, `O=C(C1CCCCC1)N1CC(=O)N2CCc3ccccc3C2C1` (stereo not given) [Praziquantel] registered a growth of 0.21 ± 0.027. The compound `Clc1ccc(Cn2c(CN3CCCC3)nc3ccccc32)cc1` [Clemizole hydrochloride] showed a growth of 0.212 ± 0.079. In the case of `O=C(O)c1ccccc1OP(=O)(O)O` [Fosfosal], the growth is 0.239 ± 0.0092.

`COc1ccc(C2CNC(=O)C2)cc1OC1CCCC1` (stereo not given) [Rolipram]: the growth was determined as 0.217 ± 0.0081. Turning to `CCC1=C(C)CN(C(=O)NCCc2ccc(S(=O)(=O)NC(=O)N[C@H]3CC[C@H](C)CC3)cc2)C1=O` [Glimepiride], the growth turned out to be 0.221 ± 0.018.

Regarding `CC(=O)Nc1c(I)c(C(=O)N[C@H]2C(O)O[C@H](CO)[C@@H](O)[C@@H]2O)c(I)c(N(C)C(C)=O)c1I` (stereo not given in full) [Metrizamide], the growth was 0.212 ± 0.013. Regarding `CN(C(=O)C(Cl)Cl)c1ccc(OC(=O)c2ccco2)cc1` [Diloxanide furoate], the growth is 0.21 ± 0.02. Compound `Cc1c(Cl)cccc1Nc1ccccc1C(=O)O` [Tolfenamic acid] yielded a growth of 0.0876 ± 0.044.

Turning to `COc1ccc(C(=O)CC(=O)c2ccc(C(C)(C)C)cc2)cc1` [Avobenzone], the growth came out at 0.239 ± 0.055. Compound `NCc1ccccc1CC(=O)N[C@@H]1C(=O)N2C(C(=O)O)=C(CSc3nnnn3CC(=O)O)CS[C@H]12` [Ceforanide] had a growth of 0.242 ± 0.012. Consider `CN(C)CCCN1c2ccccc2CCc2ccccc21` [Imipramine hydrochloride], for which the growth was 0.243 ± 0.071. In turn, `COc1ccc(-c2cc(=O)c3c(O)cc(O[C@@H]4O[C@H](CO[C@@H]5O[C@@H](C)[C@H](O)[C@@H](O)[C@H]5O)[C@@H](O)[C@H](O)[C@H]4O)cc3o2)cc1O` [Diosmin] gave a growth of 0.243 ± 0.017.

`COC(=O)N/N=C/c1c[n+]([O-])c2ccccc2[n+]1[O-]` [Carbadox] had a growth of 0.168 ± 0.0094.

In turn, `N=C(N)NC(=O)c1nc(Cl)c(N)nc1N` [Amiloride hydrochloride dihydrate] had a growth of 0.278 ± 0.035. For the compound `Nc1nc(Cl)nc2c1ncn2[C@H]1C[C@H](O)[C@@H](CO)O1` [Cladribine], the growth worked out at 0.209 ± 0.018. For the compound `CO[C@@]1(NC(=O)C2SC(=C(C(N)=O)C(=O)O)S2)C(=O)N2C(C(=O)O)=C(CSc3nnnn3C)CS[C@@H]21` (stereo not given in full) [Cefotetan], the growth amounted to 0.0511 ± 0.01. Regarding `CC(=O)O[C@H]1C[C@@]2(C)[C@@H](C[C@@H](O)[C@H]3[C@@]4(C)CC[C@@H](O)[C@@H](C)[C@@H]4CC[C@@]32C)/C1=C(\CCC=C(C)C)C(=O)O` [Fusidic acid sodium salt], the growth worked out at 0.052 ± 0.0007. In turn, `COc1ccc(CN(CCN(C)C)c2ccccn2)cc1` [Pyrilamine maleate] displayed a growth of 0.211 ± 0.029. As to `C#C[C@]1(O)CC[C@H]2[C@@H]3CCC4=Cc5oncc5C[C@]4(C)[C@H]3CC[C@@]21C` [Danazol], the growth was determined as 0.176 ± 0.0079. As to `CCN(CC)C(C)CN1c2ccccc2Sc2ccccc21` (stereo not given) [Ethopropazine hydrochloride], the growth was found to be 0.236 ± 0.015. In turn, `CCCNC(C)C(=O)Nc1c(C)csc1C(=O)OC` (stereo not given) [Articaine hydrochloride] registered a growth of 0.236 ± 0.043. As for `Cc1ccc(Cl)c(Nc2ccccc2C(=O)O)c1Cl` [Meclofenamic acid sodium salt monohydrate], the growth is 0.123 ± 0.016.

In the case of `CC(=O)Nc1ccc(OCC(O)CNC(C)C)cc1` (stereo not given) [Practolol], the growth stood at 0.22 ± 0.025. Compound `CN(C)CCOC(=O)COc1ccc(Cl)cc1` [Meclofenoxate hydrochloride] yielded a growth of 0.204 ± 0.019. Regarding `NCCNCCNCCNCCN` [Tetraethylenepentamine pentahydrochloride], the growth came to 0.22 ± 0.015. On to `C#C[C@]1(O)CC[C@H]2[C@@H]3CCC4=CC(=O)CC[C@@H]4[C@H]3CC[C@@]21C` [Norethindrone], for which the growth was 0.21 ± 0.042. The same measure, in the same setting: the same measure for `Nc1c(Br)cc(Br)cc1CN[C@H]1CC[C@H](O)CC1` [Ambroxol hydrochloride]: 0.221 ± 0.029.

With `Clc1ccc(C(c2ccccc2Cl)C(Cl)Cl)cc1` (stereo not given) [Mitotane], the growth was 0.224 ± 0.033. In turn, `Cc1nc2ccccn2c(=O)c1CCN1CCC(C(=O)c2ccc(F)cc2)CC1` [Pirenperone] had a growth of 0.23 ± 0.037. `O=c1cc(-c2ccc(O)c(O)c2)oc2cc(O)cc(O)c12` [Luteolin]: the growth is 0.0607 ± 0.002. `CC[N+](C)(C)c1cccc(O)c1` [Edrophonium chloride] registered a growth of 0.27 ± 0.098. In the case of `CCn1cc(C(=O)O)c(=O)c2cc(F)c(N3CCNC(C)C3)c(F)c21` (stereo not given) [Lomefloxacin hydrochloride], the growth is 0.0483 ± 0.0006.

Source of the values: the supplement of paper PMC9262897, “Low-cost anti-mycobacterial drug discovery using engineered E. coli” (Nature Communications, 2022).
